From PubChem BioAssay
DT40 TDP1 no CPT: qHTS for Inhibitors of human tyrosyl-DNA phosphodiesterase 1 (TDP1): qHTS in cells in absence of CPT; Potency, µM (highest dose often 46.2 µM), without a hit: at the highest dose activity change, negative = growth inhibition, hits mostly inhibitors; actives 15% (n = 420,000); DT40 Tdp1-/- hTDP1 cells, no CPT, ATP luminescence, 48 h; AID 686978, 2013; further: nearly all actives have a fitted effect of over 55% in size
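Seeded 400 DT40-hTDP1 cells/well (vehicle DMSO, no 20 nM CPT); pinned compounds; ≥48 hr at 37 °C; CellTiter-Glo luminescence as viability measure.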
Gal4-VP16 FLuc: inhibits Gal4-VP16 luciferase reporter, ROR gamma counter-screen; Potency, µM (doses to about 53.6 µM), for inactives: at the top dose activity, negative = inhibition, actives largely listed as inhibitors; actives 3.5% (n = 310,000); AID 2546; Drosophila S2 Gal4-VP16 UAS-luciferase, luminescence, 20 h;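 further: Gal4-VP16 expression switched on by copper sulfate through the metallothionein promoter; nearly all actives have a fitted effect of over 50% in size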
TDP1 inh: inhibitors of human tyrosyl-DNA phosphodiesterase TDP1; Potency, µM (series often up to 130 µM), inactives show at the top dose activity change, negative = inhibition, hits mostly inhibitors; Q9NUW8; recombinant TDP1, AlphaScreen DNA substrate cleavage; actives 0.28% (n = 350,000); further: nearly all actives have a fitted effect of over 40% in size
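Compounds were preincubated with Tdp1 (1 nM final) for 15 min at room temperature before substrate (15 nM final) started a 5 min reaction; beads (10 ug/ml final) were then added for 10 min before AlphaScreen detection.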
RORg inh: ROR gamma (mouse) transcription inhibition; Potency, µM (series often up to 53.6 µM), without a hit: top-dose activity change, negative = inhibition, hits mostly inhibitors; Drosophila S2 Gal4-RORgamma UAS-luciferase reporter, 20 h; actives 5.4% (n = 310,000); AID 2551; P51450; further: nearly all actives have a fitted effect of over 60% in size
Target sequence (P51450 whole entry, looked up, the tested form may be a part): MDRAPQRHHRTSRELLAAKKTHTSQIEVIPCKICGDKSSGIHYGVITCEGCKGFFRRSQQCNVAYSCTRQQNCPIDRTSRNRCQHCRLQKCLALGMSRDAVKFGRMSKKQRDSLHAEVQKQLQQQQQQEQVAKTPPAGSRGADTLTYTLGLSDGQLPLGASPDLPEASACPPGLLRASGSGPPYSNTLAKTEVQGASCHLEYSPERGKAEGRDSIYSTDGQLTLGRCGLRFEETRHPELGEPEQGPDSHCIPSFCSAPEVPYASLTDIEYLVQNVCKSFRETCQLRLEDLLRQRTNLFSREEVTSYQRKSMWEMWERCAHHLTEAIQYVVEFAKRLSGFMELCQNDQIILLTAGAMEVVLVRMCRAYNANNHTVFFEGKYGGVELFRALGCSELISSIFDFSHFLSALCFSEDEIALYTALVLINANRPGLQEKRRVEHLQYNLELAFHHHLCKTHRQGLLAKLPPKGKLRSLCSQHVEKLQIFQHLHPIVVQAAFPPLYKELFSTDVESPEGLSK
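Stable Schneider cell line, Gal4 DNA-binding domain fused to ROR gamma, UAS-luciferase. Cmpd 1 hr RT → CuSO4 700 uM final → 20 hr RT → luciferase reagent 10 min → luminescence.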
TDP1 cell CPT: DT40-hTDP1 cell growth loss with CPT | chicken DT40 Tdp1-/-;hTDP1 cells + 20 nM CPT, ATP luminescence, 48 h | Potency, µM (series often up to 46.2 µM), inactives show top-dose activity change, negative = growth inhibition, actives largely listed as inhibitors | actives 12% (n = 420,000) | AID 686979; further: nearly all actives have a fitted effect of over 55% in size
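Chicken DT40 Tdp1-/- cells complemented with human TDP1, 400 cells/well, exposed to compounds plus 20 nM camptothecin for at least 48 h at 37 C; viability read as ATP content by CellTiter-Glo luminescence.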
* marks the source's active call; other numbers are inactive results; ? = inconclusive; . = no result given; [ ] = remark or other dose. In the library only some 19% were active in any assay of this set; here they are far more common. The call rests on the fitted dose curve; in most records, active means well fitted curve in the direction sought with a large enough effect; inconclusive means small, poorly fitted or top-dose-only effect, or another doubt; inactive means no such curve, though single readings can be large; an effect the other way counts as inactive or inconclusive. On the % scale 0 is the no-effect control and ±100 the full control effect; potency means the concentration at half of the fitted maximal effect.

SMILES	DT40 TDP1 no CPT	Gal4-VP16 FLuc	TDP1 inh	RORg inh	TDP1 cell CPT
Cc1ccc(C(=O)Nc2ccccc2)cc1S(=O)(=O)N1CCCC1	.	.	2%	.	.
Cc1ccc(C)c(CN2C(=O)c3ccccc3Sc3ccc(C(=O)N4CCC5(CC4)OCCO5)cc32)c1	21µM*	.	5%	.	?
S=C(NCCc1ccccc1)N1Cc2ccccc2-n2nncc2C1	21µM*	.	.	.	?
O=C(CNC(=O)c1cccs1)OCC(=O)c1ccc([N+](=O)[O-])cc1	?	-8%	9%	-9%	16µM*
CC(=O)OC12COC1CC(O)C1(C)C(=O)C(O)C3=C(C)C(O)CC(O)(C(OC(=O)c4ccccc4)C21)C3(C)C (centres undefined)	1µM*	.	.	.	1.2µM*
CN1CCN(Cc2ccc3ccccc3c2)CC1	-15%	-18%	.	-3%	-3%
COc1cccc(NP(=O)(Oc2ccccc2)Oc2ccccc2)c1	3.7µM*	-7%	3%	?	5.2µM*
COC(=O)C1=C(c2ccc(F)cc2OCc2ccccc2)C[C@@H]2CC[C@H]1N2C(=O)NC1CCN(Cc2ccccc2)CC1	23µM*	.	3%	.	8.2µM*
COC(=O)C1=C(c2ccccc2OCc2ccccc2)C[C@@H]2CC[C@H]1N2C(=O)NCc1cccc(C(F)(F)F)c1	16µM*	.	0%	.	?
O=C1NCCOC(=O)[C@H](Cc2ccc(F)cc2)CC/C=C/C[C@H]1CC(=O)N(CCO)Cc1ccccc1	?	.	0%	.	?
CCN1CCN(c2ccc(N)cc2)CC1	1%	-2%	2%	-13%	?
COc1cc(OC)c(C=O)c(OC(=O)N(C)C)c1	-14%	2%	-3%	-12%	?
C[C@]12C=CC(=O)C=C1CC[C@@H]1[C@@H]2CC[C@@]2(C)[C@H]1CC[C@]2(C)O	19µM*	3%	6%	20%	?
COc1ccc(CN2Cc3cnnn3-c3ccccc3C2C#N)cc1 (centres undefined)	1.8µM*	.	.	.	1.8µM*
COc1ccccc1OCC#CCN1CCCC(C)C1 (centres undefined)	-29%	-1%	.	-4%	-11%
c1nc2nc3c(c(N4CCNCC4)n2n1)CCCC3	12%	2%	.	?	2%
COc1cccc(C(=O)CCN[C@@H](C)[C@H](O)c2ccccc2)c1	24µM*	.	.	.	13µM*
CCCCC(=O)OCC(=O)[C@]1(O)Cc2c(O)c3c(c(O)c2[C@@H](O[C@H]2C[C@H](NC(=O)C(F)(F)F)[C@H](O)[C@H](C)O2)C1)C(=O)c1c(OC)cccc1C3=O	1.3µM*	.	.	.	1.5µM*
Cc1cc(C)n2c(Nc3ccc4c(c3)OCCO4)c(-c3cc4ccccc4o3)nc2n1	21µM*	.	.	.	?
COc1cc2c(c(OC)c1OC)-c1ccc(O)cc1[C@@H](NC(C)=O)CC2	0.16µM*	.	-2%	.	0.23µM*
CN1C2CCC1/C(=C/c1ccccn1)C(=O)/C2=C\c1ccccn1	0.65µM*	2.5µM*	13%	2.8µM*	0.52µM*
O=c1c2ccccc2[nH]c(=S)n1-c1cccnc1	8%	-6%	4%	14%	-4%
Cc1nc2ccccc2c(=O)n1-c1ccccc1C(F)(F)F	?	-5%	8%	40%	-15%
COc1ccc(CN2CCN(c3ccccc3F)CC2)cc1O	-15%	13%	2%	22%	-12%
C[C@@H]1CN([C@@H](C)CO)C(=O)c2c(c3ccccc3n2C)-c2ccccc2CO[C@H]1CN(C)S(=O)(=O)c1ccc(C#N)cc1	?	.	.	.	5%
SMILES	DT40 TDP1 no CPT	Gal4-VP16 FLuc	TDP1 inh	RORg inh	TDP1 cell CPT
CCCSc1ncc(Cl)c(C(=O)N(Cc2ccccc2)c2ccc(OC)cc2)n1	4.6µM*	.	5%	.	7.3µM*
CC1(C)CC(=O)C2=C(C1)OC(N)=C([N+](=O)[O-])C2c1ccc(C#N)s1 (centres undefined)	?	-5%	-6%	27%	21µM*
NP(=O)(Oc1ccccc1)c1ccccc1 (centres undefined)	-4%	.	.	.	8%
COC(=O)C1=C(c2cc3ccccc3o2)C[C@@H]2CC[C@H]1N2C(=O)N1CCC(O)CC1	23µM*	.	.	.	?
CN(C)S(=O)(=O)c1ccc(C(=O)NCCSc2c(-c3ccccc3)[nH]c3ccccc23)cc1	6.5µM*	.	3%	.	6.5µM*
N#CCCN(C(=O)COC(=O)c1ccc2c(c1)NC(=O)CS2)c1ccc2c(c1)OCCO2	?	1%	8%	4%	-17%
O=C(Nc1ccc(Br)cc1C(=O)c1ccccc1Cl)c1ccccc1F	-14%	.	2%[12.3 µM]	.	8%
CCC(C)n1c(O)c(C=NCC2CCCO2)c(=O)[nH]c1=S (centres undefined)	4%	-6%	.	-4%	6%
C[C@]12CC[C@H]3[C@@H](CCC4=C(O)C(=O)CC[C@@H]43)[C@@H]1CC[C@@H]2OC(=O)CCC1CCCC1	-21%	.	.	.	-6%
O=C(CCC1CCN(Cc2ccccc2)CC1)c1ccc2c(c1)NCCCC2	12µM*	.	.	.	?
CCCCc1ncc(CN2CCCC(C(=O)c3ccc(SC)cc3)C2)[nH]1 (centres undefined)	?	-25%	5%	11µM*	?
CN(C)CCN=Cc1c(O)n(Cc2ccc3c(c2)OCO3)c(=S)[nH]c1=O	-7%	-17%	.	-10%	2%
Cn1cc(C(=O)N2CCCCC2)c2ccccc21	9%	1%	5%	7%	-10%
CCCN(CCC)[C@@H]1CCc2c(OC)cccc2[C@@H]1C	15µM*	19%	7%	-15%	?
Cc1c(C(=O)O)cc(-c2ccccc2)n1Cc1ccccc1	-3%	-6%	.	7%	5%
Cc1ccc(C(O)(c2ccc(C)c(C)c2)C2CN3CCC2CC3)cc1C (centres undefined)	2.3µM*	-15%	.	?	3.7µM*
O=c1[nH]c2c(s1)C(c1cccnc1)C1C3CCC(C3)C1S2 (centres undefined)	-28%	-3%	-1%	-11%	?
CC1OC(OC2C(O)CC(OC3C(O)CC(OC4CCC5(C)C(CCC6C5CCC5(C)C(C7=CC(=O)OC7)C(O)CC65O)C4)OC3C)OC2C)CC(O)C1O (centres undefined)	0.82µM*	.	.	.	1.5µM*
N#Cc1cccc(NC(=O)c2sc3nc4c(cc3c2N)N2CCC4CC2)c1	13µM*	.	0%	.	4.1µM*
CO[C@H]1[C@@H](OC)CC(OC2OC(CO)C(O)C(O)C2O)/C(=C\C#N)[C@@H]1O (some centres undefined)	-3%	-12%	8%	12%	0%
O=S(=O)(c1cccc(C(F)(F)F)c1)N1Cc2ccccc2-n2nncc2C1	9.2µM*	.	.	.	23µM*
